Values joined by “and” are separate entries in the source; they are usually repeats but may differ in a detail not shown here. Identical values can stand only once. Results filed as inconclusive are left out. Where a structure was tested more than once in an assay, its records may differ in their call. Active and inactive are the calls of the source. How the source made its calls, unless noted: active means hit-call score of the fitted dose curve at least 0.9, where 1 is the maximum; inactive means score below 0.9.

A short description of assay [1]: BSK_3C_SRB: Viability Assessment in the BioMAP Diversity Plus: 3C Assay (AID 2283023).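 Further: fitted both ways against DMSO so a hit may be signal rise or drop.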 To be noted: primary human endothelial cells (HUVEC). In short, it runs like this: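 Human umbilical vein endothelial cells in the 3C system, treated 24 h. Total protein measured by 0.1% sulforhodamine B staining after 10% TCA fixation, read at 560 nm; bidirectional fit versus DMSO.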

Read-out in assay [2]: Matrix Metallopeptidase 1 (MMP1), MMP1 (gene 4312)
Description: BSK_BE3C_MMP1: BioMAP Diversity Plus: BE3C Assay for Matrix Metallopeptidase 1 (MMP1) Biomarker Activity (AID 2283024). To be noted: primary human bronchial epithelial cells; actives raise or lower the signal. An outline of the steps: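 Human primary bronchial epithelial cells (BE3C system) dosed for 24 h; MMP-1 quantified by ELISA. Bidirectional fit against DMSO; cytotoxicity tracked in parallel cultures by SRB total-protein staining.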

Read-out in assay [3]: Pselectin, SELP (gene 6403)
Description: BSK_4H_Pselectin: BioMAP Diversity Plus: 4H Assay for Pselectin Biomarker Activity (AID 2283026). To be noted: primary human endothelial cells (HUVEC); actives raise or lower the signal. In short, it runs like this:
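Primary human umbilical vein endothelial cells were treated 24 h, and cell-surface P-selectin was then quantified by ELISA. Bidirectional fit versus DMSO; cytotoxicity checked in parallel cultures by SRB total-protein staining.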

Assay [4] can be described thus: BSK_4H_SRB: Viability Assessment in the BioMAP Diversity Plus: 4H Assay (AID 2283027).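 Further: cells exposed to compound for 24 h before staining.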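 On AC50: curves fitted both ways versus DMSO so AC50 may be loss or gain.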 To be noted: primary human endothelial cells (HUVEC). An outline of the steps:
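Human umbilical vein endothelial cells, 24 h after chemical dosing; total protein measured by 0.1% sulforhodamine B staining after 10% TCA fixation, read at 560 nm. Bidirectional fitting against DMSO.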

A short description of assay [5]: BSK_BE3C_SRB: Viability Assessment in the BioMAP Diversity Plus: BE3C Assay (AID 2283028).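 On AC50: fitted both ways so AC50 may mark signal gain or loss versus DMSO.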 To be noted: primary human bronchial epithelial cells. An outline of the steps: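 Human bronchial epithelial primary cells in confluent culture, 24 h after chemical dosing; total protein by 0.1% SRB staining after 10% TCA fixation, read at 560 nm. Bidirectional fitting versus DMSO baseline.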

Read-out in assay [6]: Thrombomodulin, THBD (gene 7056)
The assay is described as follows: BSK_3C_Thrombomodulin: BioMAP Diversity Plus: 3C Assay for Thrombomodulin Biomarker Activity (AID 2283029). To be noted: primary human endothelial cells (HUVEC); actives raise or lower the signal. In short, it runs like this: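 Human umbilical vein endothelial cells were exposed to chemicals for 24 h; cell-surface thrombomodulin quantified by ELISA, with bidirectional fitting against DMSO baseline.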

Read-out in assay [7]: Urokinase-type plasminogen activator receptor (uPAR), PLAUR (gene 5329)
Description: BSK_4H_uPAR: BioMAP Diversity Plus: 4H Assay for Urokinase-type plasminogen activator receptor (uPAR) Biomarker Activity (AID 2283030). To be noted: primary human endothelial cells (HUVEC); actives raise or lower the signal. In short, it runs like this:
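Human umbilical vein endothelial cells in the 4H system, 24 h after chemical dosing. Cell-surface uPAR measured by ELISA, fitted in both directions versus DMSO; cytotoxicity checked by SRB total protein in parallel cultures.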

Read-out in assay [8]: Vascular endothelial growth factor receptor 2 (Homo sapiens) (UniProt P35968)
The assay is described as follows: BSK_4H_VEGFRII: BioMAP Diversity Plus: 4H Assay for Vascular endothelial growth factor receptor 2 (VEGFR2) Biomarker Activity (AID 2283031).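 On AC50: cell-surface VEGFR2 protein level quantified by ELISA.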 To be noted: primary human endothelial cells (HUVEC); actives raise or lower the signal. An outline of the steps: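 Primary human umbilical vein endothelial cells (4H system), 24 h exposure; cell-surface VEGFR2 measured by ELISA. Bidirectional fitting versus DMSO; cytotoxicity checked in parallel by SRB total-protein staining.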

Read-out in assay [9]: Human Leukocyte Antigen - DR isotype (HLADR), HLA-DRA (gene 3122)
The assay is described as follows: BSK_BE3C_HLADR: BioMAP Diversity Plus: BE3C Assay for Human Leukocyte Antigen - DR isotype (HLADR) Biomarker Activity (AID 2283032). To be noted: primary human bronchial epithelial cells; actives raise or lower the signal. An outline of the steps: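 Human primary bronchial epithelial cells (BE3C system) exposed to compound for 24 hours; cell-surface HLA-DR measured by ELISA, fitted bidirectionally relative to DMSO. Total protein by SRB in parallel cultures tracked cytotoxicity.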

Assay [10] deals with human Vitamin D Receptor (VDR), VDR (gene 7421) (UniProt P11473). The assay is described as follows: ATG_VDR_TRANS: Attagene TRANS-FACTORIAL HepG2 Assay for human Vitamin D Receptor (VDR) (AID 2283022; active means hit-call score of the fitted dose curve at least 0.9, where 1 is the maximum). An outline of the steps:
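HepG2 cells were transiently transfected with GAL4-UAS reporter units and a chimeric VDR-Gal4 construct, then dosed for 24 hours. Reporter mRNA was quantified by RT-PCR, fluorescent labeling, HpaI digestion and capillary electrophoresis; gain of signal analysed vs DMSO.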

Chain of human Vitamin D Receptor (VDR), VDR (gene 7421) (P11473 whole entry, looked up, the tested form may be a part): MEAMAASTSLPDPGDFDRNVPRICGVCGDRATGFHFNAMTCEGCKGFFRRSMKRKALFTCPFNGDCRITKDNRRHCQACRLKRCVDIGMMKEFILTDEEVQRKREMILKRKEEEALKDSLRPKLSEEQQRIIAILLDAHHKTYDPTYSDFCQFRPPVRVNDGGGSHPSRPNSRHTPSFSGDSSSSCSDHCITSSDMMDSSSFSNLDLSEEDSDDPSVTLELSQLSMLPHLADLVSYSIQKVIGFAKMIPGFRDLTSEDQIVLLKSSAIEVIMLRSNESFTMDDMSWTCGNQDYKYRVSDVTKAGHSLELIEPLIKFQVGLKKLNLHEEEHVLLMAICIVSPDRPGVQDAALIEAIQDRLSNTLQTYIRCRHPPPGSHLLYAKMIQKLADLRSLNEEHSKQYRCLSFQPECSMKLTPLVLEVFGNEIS

Regarding `C[C@@H]1CCN(C(=O)[C@H](CCCN=C(N)N)NS(=O)(=O)c2cccc3c2NC[C@H](C)C3)[C@@H](C(=O)O)C1`, the outcome in [1], in [3], in assay [4], in assay [5], in assay [6] and in [7] was inactive. Besides, the result in assay [8] and in assay [9] was inactive. In addition, the AC50 in [2] is 0.0398 µM (active).

On to `CC(=O)Nc1ccc(C(=O)CCl)cc1`, for which the call in assay [10], in [5] and in [6] was inactive. Also, the AC50 in assay [1] is 9.52 µM (active); in [2] it was 13.2 µM (active); in assay [3], 4.79 µM (active); in [4], 6.69 µM (active); in assay [7], 9.47 µM (active); in assay [8], 9.38 µM (active). For the same molecule, the AC50 in [9] is 15.1 µM (active).

With `c1ccc2cc(Nc3ccc(Nc4ccc5ccccc5c4)cc3)ccc2c1`, the outcome in assay [1], in assay [2], in [3], in assay [4], in [5] and in assay [6] was inactive. Further, the result in assay [7], in assay [8] and in [9] was inactive.

Regarding `CCOC(=O)C(C#N)=C(c1ccccc1)c1ccccc1`, the AC50 in assay [1] was 25.6 µM (active) and 20 µM (active); in assay [2], 25.2 µM (active) and 31.1 µM (active); in [6], 8.14 µM (active). The outcome in [3], in assay [4], in [5], in [6], in [7] and in assay [8] was inactive. Further, in assay [9], the result was inactive.

Regarding `CN(C)C(=S)SC(=S)N(C)C`, the outcome in assay [10], in assay [2], in assay [3], in assay [5], in [6] and in assay [7] was inactive. In assay [8], the result was inactive. For the same molecule, the AC50 was 19.9 µM (active) in assay [1], 19.9 µM (active) in assay [4] and 13.7 µM (active) in assay [9].

Turning to `CN(C)C(=O)Nc1ccc(Oc2ccc(Cl)cc2)cc1`, the result in [10], in assay [1], in [2], in assay [3], in assay [4] and in assay [5] was inactive. For the same molecule, the outcome in assay [6], in assay [7], in assay [8] and in [9] was inactive.

On to `CCCCN(CCCC)C(=O)N(CCCC)CCCC`, for which the molecule was called inactive in [10] and in assay [6]. The AC50 in assay [1] is 7.99 µM (active); in [2], 20 µM (active); in assay [3], 12.2 µM (active); in [4], 8.59 µM (active); in assay [5], 7.45 µM (active); in assay [7] it was 7.82 µM (active). Besides, the figures for the AC50 in assay [8] and in assay [9] were 23.7 µM (active) and 12.5 µM (active), respectively.

The record behind these values is PubChem BioAssay (EPA / NIEHS).
